Measurements reported in PubChem BioAssay AID1159580 (chemical genetic matrix, 2015).
Among all 5,500 compounds or so, about 2,000 (36%) were called active. About 18% were inconclusive and are not listed. The list shows a part of the results. Unmarked numbers belong to inactive results. Rule as the data show it: active = normalized growth mostly below about 0.91 (no sharp cut-off); inconclusive = no clear call, values can overlap the other calls; inactive = mostly above about 0.92.

Test: chemical genetic growth profiling, strain panel (AID 1159580);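 also: tested at 20 µM; growth read once vehicle control cultures reached saturation at 30 °C; 1 = growth at the plate median or of vehicle wells; lower values mean less growth of the strain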
Settings: S. cerevisiae deletion strains, growth OD

## S=C(Nc1ccc(Cl)cc1Cl)N(c1cccc(Cl)c1)c1nc2ccccc2s1
Locus YAR019C, strain CDC15, stronger effect = lower value
  normalized growth: 0.956
Locus YBL105C, strain PKC1, stronger effect = lower value
  normalized growth: 0.96
Locus YBR135W, strain CKS1, stronger effect = lower value
  normalized growth: 0.951
Locus YBR136W, strain MEC1, stronger effect = lower value
  normalized growth: 0.962
Locus YBR160W, strain CDC28, stronger effect = lower value
  normalized growth: 0.964
Locus YDL017W, strain CDC7, stronger effect = lower value
  normalized growth: 0.96
Locus YDL028C, strain MPS1, stronger effect = lower value
  normalized growth: 0.963
Locus YDL101C, strain DUN1, stronger effect = lower value
  normalized growth: 0.987
Locus YDL108W, strain KIN28, stronger effect = lower value
  normalized growth: 0.955
Locus YDL132W, strain cdc53, stronger effect = lower value
  normalized growth: 0.967
Locus YDL214C, strain PRR2, stronger effect = lower value
  normalized growth: 0.821
Locus YDR052C, strain DBF4, stronger effect = lower value
  normalized growth: 0.964
Locus YDR054C, strain cdc34, stronger effect = lower value
  normalized growth: 0.955
Locus YDR226W, strain ADK1, stronger effect = lower value
  normalized growth: 0.954
Locus YDR477W, strain SNF1, stronger effect = lower value
  normalized growth: 0.778
Locus YER123W, strain YCK3, stronger effect = lower value
  normalized growth: 0.778
Locus YER133W, strain GLC7, stronger effect = lower value
  normalized growth: 0.765
Locus YFL009W, strain cdc4, stronger effect = lower value
  normalized growth: 0.951
Locus YFL029C, strain CAK1, stronger effect = lower value
  normalized growth: 0.962
Locus YFR003C, strain YPI1, stronger effect = lower value
  normalized growth: 0.961
Locus YFR019W, strain FAB1, stronger effect = lower value
  normalized growth: 0.878
Locus YFR028C, strain CDC14, stronger effect = lower value
  normalized growth: 0.949
Locus YGR040W, strain KSS1, stronger effect = lower value
  normalized growth: 0.785
Locus YGR052W, strain FMP48, stronger effect = lower value
  normalized growth: 0.846
Locus YGR092W, strain DBF2, stronger effect = lower value
  normalized growth: 0.598
Locus YHR030C, strain SLT2, stronger effect = lower value
  normalized growth: 0.674 (active)
Locus YHR079C, strain IRE1, stronger effect = lower value
  normalized growth: 0.779
Locus YHR082C, strain KSP1, stronger effect = lower value
  normalized growth: 0.871
Locus YHR205W, strain SCH9, stronger effect = lower value
  normalized growth: 0.778
Locus YIL147C, strain SLN1, stronger effect = lower value
  normalized growth: 0.963
Locus YJL095W, strain BCK1, stronger effect = lower value
  normalized growth: 0.75
Locus YJL128C, strain PBS2, stronger effect = lower value
  normalized growth: 0.933
Locus YJL157C, strain FAR1, stronger effect = lower value
  normalized growth: 0.794
Locus YJR016C, strain ILV3, stronger effect = lower value
  normalized growth: 0.955
Locus YJR066W, strain TOR1 (second series), stronger effect = lower value
  normalized growth: 0.714
Locus YJR066W, strain TOR1, stronger effect = lower value
  normalized growth: 0.777
Locus YKL048C, strain ELM1, stronger effect = lower value
  normalized growth: 0.885
Locus YKL067W, strain YNK1, stronger effect = lower value
  normalized growth: 0.835
Locus YKL101W, strain HSL1, stronger effect = lower value
  normalized growth: 0.823
Locus YKL193C, strain SDS22, stronger effect = lower value
  normalized growth: 0.957
Locus YKL203C, strain TOR2, stronger effect = lower value
  normalized growth: 0.849
Locus YLR113W, strain HOG1, stronger effect = lower value
  normalized growth: 0.743 (active)
Locus YLR133W, strain CKI1, stronger effect = lower value
  normalized growth: 0.783
Locus YLR403W, strain SFP1, stronger effect = lower value
  normalized growth: 0.664
Locus YML070W, strain DAK1, stronger effect = lower value
  normalized growth: 0.795
Locus YMR001C, strain CDC5, stronger effect = lower value
  normalized growth: 0.951
Locus YMR205C, strain PFK2 (second series), stronger effect = lower value
  normalized growth: 0.82
Locus YMR277W, strain FCP1, stronger effect = lower value
  normalized growth: 0.95
Locus YNL006W, strain LST8, stronger effect = lower value
  normalized growth: 0.955
Locus YNL020C, strain ARK1, stronger effect = lower value
  normalized growth: 0.763
Locus YNL161W, strain CBK1, stronger effect = lower value
  normalized growth: 0.949
Locus YNL183C, strain NPR1, stronger effect = lower value
  normalized growth: 0.817
Locus YNL207W, strain RIO2, stronger effect = lower value
  normalized growth: 0.955
Locus YNL222W, strain SSU72, stronger effect = lower value
  normalized growth: 0.963
Locus YNL307C, strain MCK1 (second series), stronger effect = lower value
  normalized growth: 0.784
Locus YOL078W, strain AVO1, stronger effect = lower value
  normalized growth: 0.957
Locus YOL136C, strain PFK27, stronger effect = lower value
  normalized growth: 0.816
Locus YOR061W, strain CKA2, stronger effect = lower value
  normalized growth: 0.712
Locus YOR119C, strain RIO1, stronger effect = lower value
  normalized growth: 0.811
Locus YOR231W, strain MKK1, stronger effect = lower value
  normalized growth: 0.809
Locus YOR329C, strain SCD5, stronger effect = lower value
  normalized growth: 0.962
Locus YPL031C, strain PHO85, stronger effect = lower value
  normalized growth: 0.734
Locus YPL153C, strain RAD53, stronger effect = lower value
  normalized growth: 0.811
Locus YPL204W, strain HRR25, stronger effect = lower value
  normalized growth: 0.719
Locus YPL209C, strain IPL1, stronger effect = lower value
  normalized growth: 0.96
Locus YPL256C, strain CLN2, stronger effect = lower value
  normalized growth: 0.791 (active)
Locus YPR025C, strain CCL1, stronger effect = lower value
  normalized growth: 0.961
Locus YPR106W, strain ISR1, stronger effect = lower value
  normalized growth: 0.961
Locus YPR111W, strain DBF20, stronger effect = lower value
  normalized growth: 0.949
Strain NNK1, stronger effect = lower value
  normalized growth: 0.951
Strain TSCII, stronger effect = lower value
  normalized growth: 0.954
